Shown are actives, neighbours in structure and some others; about 9.3% of the full set was active somewhere.
NPC1 promoter act = activators of NPC1 promoter. Huh7 NPC1 promoter luciferase reporter, 24 h. 2.4% of 320,000 active. Potency, µM (titrated, usually from 9.22 µM), hits mostly activators; further: nearly all actives have a fitted effect of over 60% in size
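Luminescence from an NPC1 promoter-driven luciferase reporter in stably transfected Huh7 cells was measured after 24 h compound treatment at 37 °C, followed by 10 min ambient incubation with luciferase detection reagent.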
FLuc counter = firefly luciferase modulation, counter-screen for miR-21 project; P08659; purified FLuc, Km substrates, luminescence inhibition; Potency, µM (top dose mostly 57.5 µM), hits mostly inhibitors; 6.9% of 360,000 active; AID 588342; further: nearly all actives have a fitted effect of over 55% in size
Target sequence (P08659 whole entry, looked up): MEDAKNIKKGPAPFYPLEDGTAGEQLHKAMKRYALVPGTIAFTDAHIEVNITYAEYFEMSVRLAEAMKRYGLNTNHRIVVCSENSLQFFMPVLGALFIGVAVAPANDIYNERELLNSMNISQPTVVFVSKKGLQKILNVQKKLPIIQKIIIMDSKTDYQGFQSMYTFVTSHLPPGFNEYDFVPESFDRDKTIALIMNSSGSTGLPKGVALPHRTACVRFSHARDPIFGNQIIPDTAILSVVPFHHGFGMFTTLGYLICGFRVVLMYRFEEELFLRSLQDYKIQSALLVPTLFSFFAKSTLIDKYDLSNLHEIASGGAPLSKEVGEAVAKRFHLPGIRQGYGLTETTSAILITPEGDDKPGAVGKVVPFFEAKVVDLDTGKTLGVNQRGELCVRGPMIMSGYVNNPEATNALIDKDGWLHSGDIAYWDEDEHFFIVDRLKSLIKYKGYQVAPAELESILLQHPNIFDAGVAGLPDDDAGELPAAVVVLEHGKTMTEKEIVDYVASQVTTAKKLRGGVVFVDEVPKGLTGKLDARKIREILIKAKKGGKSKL
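Purified P. pyralis luciferase (10nM final) with 10uM D-luciferin and 10uM ATP (Km levels) in 50mM Tris acetate pH 7.5, 10mM Mg acetate, 0.01% Tween-20, 0.05% BSA; qHTS 6-point titration, ~60 µM downward; luminescence read.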
SMN2 splice up = enhancers of SMN2 splice variant expression; Potency, µM (doses to about 46.1 µM), most hits filed as activators; 2.8% of 210,000 active; HEK293 SMN2-luciferase splicing reporter, luminescence, 30-36 h; AID 1458; further: nearly all actives have a fitted effect of over 55% in size
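HEK293 cells carry an SMN2 […]–luciferase reporter in which exon 7 inclusion puts luciferase in frame. Cells were plated 10-12 h before compound addition, then incubated 30-36 h at 37C. ONE-Glo luminescence was read; sodium butyrate at 4.5 mM final served as control.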
ELG1 DNA repair = ELG1-dependent DNA repair inhibition. HEK293T ELG1-luciferase reporter, luminescence, 16 h; DNA damage induced by 5-fluorouridine. Potency, µM (top dose mostly 46.1 µM), actives largely listed as inhibitors. 2.3% of 330,000 active; further: nearly all actives have a fitted effect of over 55% in size
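DMSO vehicle served as the neutral condition. Each well held 2,000 cells given 5-fluorouridine plus compound; after 16 hr at 37 °C/5% CO2, ONE-Glo was added and luciferase measured 30 min later.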
Rab9 promoter act = activators of Rab9 promoter; Huh7 Rab9 promoter-luciferase reporter, luminescence, 24 h; Potency, µM (doses to about 9.22 µM), most hits filed as activators; 2.8% of 320,000 active; further: nearly all actives have a fitted effect of over 60% in size
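Luciferase signal after 10 min detection reagent at ambient indicates Rab9 promoter upregulation; stably transfected Huh7 cells were treated 24 h with compound in DMSO at 37 °C, 5% CO2.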
ELG1 genotoxic = inducers of genotoxicity in HEK293T ELG1-luciferase cells; 1.3% of 330,000 active; HEK293T ELG1-luciferase reporter, luminescence, 16 h; Potency, µM (series often up to 46 µM), usual class: activators; further: nearly all actives have a fitted effect of over 60% in size
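ELG1-luciferase HEK293T cells, 2,000/well; compound pinned in; 16 hr, 37 °C, 5% CO2; ONE-Glo, 30 min RT; luminescence on CCD imager.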
Of the large screens only hits and unclear results are named; the others gave an inactive call. The call rests on the fitted dose curve; in most records, active means well fitted curve in the direction sought with a large enough effect; inconclusive means small, poorly fitted or top-dose-only effect, or another doubt; inactive means no such curve, though single readings can be large; an effect the other way counts as inactive or inconclusive.

CN(C)c1ccc(C=NCC2COc3ccccc3O2)cc1 (stereo unspecified)	FLuc counter 12µM (no result: SMN2 splice up)
COc1ccc(C2NC(=O)CS2)cc1OC (stereo unspecified)	none
O=C(OCc1nc2ccccc2s1)C1CCN(S(=O)(=O)c2cccs2)CC1	FLuc counter 13.5µM, ELG1 DNA repair inconclusive, ELG1 genotoxic 11.2µM
O=C(CSc1ncc2c(n1)-c1cc(Cl)ccc1N(Cc1ccccc1)S2(=O)=O)NCCc1ccccc1	none (no result: NPC1 promoter act, SMN2 splice up, ELG1 DNA repair, Rab9 promoter act, ELG1 genotoxic)
Cc1oc2cc3c(C(=O)N4CCCCC4)c(C)oc3cc2c1C(=O)N1CCCCC1	FLuc counter 11µM, ELG1 DNA repair inconclusive, Rab9 promoter act inconclusive, ELG1 genotoxic inconclusive
Fc1ccc(NCc2ccccc2-c2nnc(-c3ccccc3Cl)o2)cc1	FLuc counter 6.01µM (no result: NPC1 promoter act, ELG1 DNA repair, Rab9 promoter act, ELG1 genotoxic)
CCOC(=O)Cc1cc(=O)n2[nH]c(-c3ccc(C)cc3)cc2n1	FLuc counter 19µM, ELG1 DNA repair inconclusive, ELG1 genotoxic inconclusive
COc1cccc(CC(=O)Nc2nc(-c3cc(OC)ccc3OC)cs2)c1	none
Cc1ccc2cc(/C=N/NC(=O)[C@H](C)NC(=O)OC(C)(C)C)c(Cl)nc2c1	none
COc1ccc(/C=N/OC(=O)Nc2ccc(Cl)cc2)c(OC)c1	FLuc counter 12µM (no result: SMN2 splice up)
COc1ccc(NC(=O)O/N=C/c2ccc(Br)cc2)cc1	FLuc counter 26.9µM (no result: SMN2 splice up)
CC(C)(C)c1ccc(C(=O)CCCN2CCC(OC(c3ccccc3)c3ccccc3)CC2)cc1	none (no result: FLuc counter, SMN2 splice up, ELG1 DNA repair, ELG1 genotoxic)
CC(=O)C(=Cc1cn(-c2ccccc2)nc1-c1ccccc1)C(C)=O	ELG1 genotoxic inconclusive
Cc1ccc(C(=O)C=CNNC(=O)c2ccccc2)cc1	FLuc counter 24µM, ELG1 DNA repair inconclusive (no result: SMN2 splice up)
Cc1cc(C)[n+](C)n1CC(O)Cn1c2ccccc2c2ccccc21 (stereo unspecified)	none
COc1ccccc1C(CNC(=O)c1oc2ccccc2c1C)N1CCCC1 (stereo unspecified)	FLuc counter 23.9µM (no result: SMN2 splice up)
Cc1ccc(Nc2ncc(C(=O)Nc3ccc(F)cc3F)c3ccccc23)cc1Cl	none (no result: NPC1 promoter act, ELG1 DNA repair, Rab9 promoter act, ELG1 genotoxic)
CCC(=O)C1CCCN(C(=O)c2ccc3nc(-c4cccc(OC)c4)oc3c2)C1 (stereo unspecified)	NPC1 promoter act 1.4µM, FLuc counter 8.5µM, ELG1 DNA repair inconclusive, Rab9 promoter act 1.6µM, ELG1 genotoxic inconclusive (no result: SMN2 splice up)
COC(CNC(=O)C1CCCN1C(=O)OCc1ccccc1)OC (stereo unspecified)	none
CCc1ccc(C(=O)CSc2nc(-c3ccccc3)nc3c2CCCC3)cc1	none (no result: NPC1 promoter act, ELG1 DNA repair, Rab9 promoter act, ELG1 genotoxic)
N#Cc1ccsc1NC(=O)CN(Cc1ccccc1)Cc1ccccc1	none
Cc1ccc(/C=C/C(=O)Nc2cccnc2)o1	FLuc counter 24µM, SMN2 splice up inconclusive, ELG1 DNA repair inconclusive, Rab9 promoter act inconclusive
COc1ccc(CC(=O)NNc2ncnc3c2cnn3-c2ccccc2)cc1	none
O=C(/C=C/c1cccc(C(F)(F)F)c1)OCC(=O)N1CCN(c2ccccc2)CC1	none (no result: NPC1 promoter act, FLuc counter, SMN2 splice up, Rab9 promoter act)
COc1cccc(/C=N/NC(=O)CSc2ccccc2C)c1O	FLuc counter inconclusive, ELG1 genotoxic inconclusive
O=C1NC(c2ccccc2)=C(c2nc3ccccc3s2)C(c2ccccc2)N1 (stereo unspecified)	none
Cc1noc(C(=O)Nc2cccnc2Cl)c1Cl	none (no result: SMN2 splice up)
COc1cccc2[nH]c(=O)c(-c3ccccc3)cc12	NPC1 promoter act 3.5µM, FLuc counter 12µM, ELG1 DNA repair inconclusive, Rab9 promoter act 2.8µM, ELG1 genotoxic inconclusive (no result: SMN2 splice up)
CCCc1cc(C(=O)Nc2cc(C)ccc2O)no1	FLuc counter 2.7µM, ELG1 DNA repair inconclusive, ELG1 genotoxic 15µM (no result: SMN2 splice up)

High-throughput results as filed in PubChem BioAssay.
